Data from PubChem BioAssay (Tox21).
“And” between values parts separate entries of the source, which are not always exact repeats. Identical values can stand only once. Inconclusive results are not listed. The source made the active and inactive calls. Unless noted, the call rests on the fitted dose curve; in most records, active means well fitted curve in the direction sought with a large enough effect in the repeat runs; inconclusive means weak or mixed curves; inactive means no such curve, though single readings can be large; an effect the other way counts as inactive or inconclusive.

What was measured:
[1] = qHTS assay to identify small molecule agonists of the hypoxia (HIF-1) signaling pathway (AID 1224846; active means well fitted activation curve with a large enough effect in the signal ratio in the repeat runs, not every such curve was filed as active; the % refers to the signal ratio)
Outline: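 Measured by blue/green FRET after loading CCF4-AM: beta-lactamase expressed from a hypoxia response element in ME-180 cells. Test agents were delivered in DMSO and left 17 hrs; cells had been plated 5 hrs earlier in low-serum (0.5% dialyzed FBS) medium.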

[2] = qHTS assay to identify small molecule antagonists of the estrogen related receptor (ERR) signaling pathway from Tox21 library (AID 1224848); further: nearly all actives have a fitted effect of over 50% in size; further: potency means the concentration at half of the fitted maximal effect
Outline: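 Cells: ERR line, 2,000/well; 6 h preincubation 37 C/5% CO2. Cpd in DMSO via pin tool; 18 h, 37 C. ONE-Glo, 30 min RT, luminescence.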

[3] = qHTS assay to identify small molecule agonists of the estrogen related receptor (ERR) signaling pathway from Tox21 library (AID 1224849; calls by dose curve; further: nearly all actives have a fitted effect of over 15% in size); conditions: ERR reporter cell line, ONE-Glo luciferase, 18 h; at 92.4 µM (top of the series) unless noted
Outline: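 We plated ERR reporter cells, waited 6 h, added compounds in DMSO by pin tool and incubated them 18 h at 37 C. ONE-Glo was then added and luminescence read after 30 min.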

[4] = qHTS RealTime-Glo MT Cell Viability Assay in HepG2 cells - 24 hour (AID 1224867); further: nearly all actives have a fitted effect of over 50% in size
Outline: (§1)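 Compound treatment began 5 h after plating HepG2 cells (600/well) with NanoLuc luciferase and prosubstrate. Plates stayed at 37 C for 40 h; luminescence was captured at six time points, 0 h through 40 h.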

[5] = A CellTox Green Cytotoxicity Assay to monitor cytotoxicity in HEK293 cells - 0 hour (AID 1224869); further: nearly all actives have a fitted effect of over 50% in size
Outline: (§2)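 Each value comes from one timepoint of a single continuous run in which HEK293 cells with CellTox Green were exposed to compound for up to 40 h at 37 C, dye fluorescence rising with cell death.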

[6] = qHTS RealTime-Glo MT Cell Viability Assay in HepG2 cells - 40 hour (AID 1224870); further: nearly all actives have a fitted effect of over 50% in size
Outline: (§3)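 HepG2 cells mixed with RealTime-Glo MT reagents (NanoLuc plus cell-permeant prosubstrate) were seeded at 600 cells/well, incubated 5 h at 37 C/5% CO2, then pinned with compounds in DMSO; nonlytic luminescence tracked viability during 40 h treatment.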

[7] = A CellTox Green Cytotoxicity Assay to monitor cytotoxicity in HEK293 cells - 40 hour (AID 1224871); further: nearly all actives have a fitted effect of over 45% in size
Outline: as §2

[8] = qHTS RealTime-Glo MT Cell Viability Assay in HEK293 cells - 16 hour (AID 1224872); further: nearly all actives have a fitted effect of over 50% in size; further: potency means the concentration at half of the fitted maximal effect
Outline: (§4)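 Quantitative high-throughput screen of the Tox21 10K library in HEK293: cells and RealTime-Glo reagents plated together, compound added at 5 h, luminescence monitored through 40 h at 37 C.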

[9] = qHTS RealTime-Glo MT Cell Viability Assay in HepG2 cells - 8 hour (AID 1224873); further: nearly all actives have a fitted effect of over 55% in size
Outline: as §3

[10] = A CellTox Green Cytotoxicity Assay to monitor cytotoxicity in HEK293 cells - 24 hour (AID 1224875); further: nearly all actives have a fitted effect of over 45% in size
Outline: as §2

[11] = A CellTox Green Cytotoxicity Assay to monitor cytotoxicity in HepG2 cells - 16 hour (AID 1224876); further: nearly all actives have a fitted effect of over 45% in size
Outline: (§5)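 Continuous culture of HepG2 cells with a membrane-impermeant DNA dye; rising fluorescence marks dead cells. Compound exposure lasted up to 40 h at 37 C, with reads every 8 h from 0 h.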

[12] = qHTS RealTime-Glo MT Cell Viability Assay in HepG2 cells - 32 hour (AID 1224877); further: nearly all actives have a fitted effect of over 55% in size
Outline: as §1

[13] = A CellTox Green Cytotoxicity Assay to monitor cytotoxicity in HepG2 cells - 24 hour (AID 1224878); further: nearly all actives have a fitted effect of over 45% in size
Outline: as §5

[14] = A CellTox Green Cytotoxicity Assay to monitor cytotoxicity in HepG2 cells - 40 hour (AID 1224879); further: nearly all actives have a fitted effect of over 40% in size; further: potency means the concentration at half of the fitted maximal effect
Outline: as §5

[15] = qHTS RealTime-Glo MT Cell Viability Assay in HEK293 cells - 0 hour (AID 1224880)
Outline: (§6)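 qHTS format; HEK293 cells with NanoLuc/prosubstrate reagent, 37 C/5% CO2 for 5 h pre-dosing; compounds 23 nL in DMSO; luminescence at each time point reflects viable cells.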

[16] = qHTS assay to identify small molecule agonists of H2AX (AID 1224845; active means well fitted activation curve with a large enough effect in the signal ratio in the repeat runs, not every such curve was filed as active; the % refers to the signal ratio)
Outline: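 Wild-type CHO-K1 cells plated overnight, then exposed 3 hr at 37C to compounds at 15 concentrations (0.76% DMSO). Lysed, then HTRF anti-pH2AX(S139)-cryptate/anti-H2AX-d2 detection after 24 hr at room temperature; emissions 665 and 620 nm.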

[17] = qHTS assay to identify small molecule agonists of H2AX - cell viability counter screen (AID 1224847; calls by dose curve; further: top concentration of the series differs between compounds; nearly all actives have a fitted effect of over 30% in size)
Outline: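 Cytotoxicity counter screen in wild-type CHO-K1 cells: a 3 hr compound treatment at 37C across 15 concentrations, followed by CellTiter-Glo luminescence to gauge viable cells.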

[18] = qHTS RealTime-Glo MT Cell Viability Assay in HEK293 cells - 32 hour (AID 1224868); further: nearly all actives have a fitted effect of over 50% in size; further: potency means the concentration at half of the fitted maximal effect
Outline: as §4

[19] = qHTS RealTime-Glo MT Cell Viability Assay in HEK293 cells - 40 hour (AID 1224874); conditions: RealTime-Glo luminescence; max response: active compounds read low; further: nearly all actives have a fitted effect of over 50% in size; further: potency means the concentration at half of the fitted maximal effect
Outline: as §6
On the % scale 0 is the no-effect control and ±100 the full control effect.

CCC(=O)OC(C)(C)C1CC=C(C)CC1 (centres undefined)
inactive: outcome [1] | Potency [2] | activity change, positive = activation [3] -6.48% | Potency [4] | Potency [5] | Potency [6] | Potency [7] | Potency [8] | Potency [9] | Potency [10] | Potency [11] | Potency [12] | Potency [13] | Potency [14] | Potency [15]

CCCCc1cc2ccccc2c(OCCN(C)C)n1
inactive: Potency [16] | outcome [1] | Potency [4] | Potency [5] | Potency [6] | Potency [9] | Potency [12] | Potency [15]

Cn1sccc1=O
active: Potency [2] 48.6 µM
inactive: Potency [17] | activity change, positive = activation [3] -14.6% and -29.4% | Potency [4] | Potency [5] | Potency [6] | Potency [7] | Potency [8] | Potency [9] | Potency [11] | Potency [12] | Potency [13] | Potency [15]

CC(C)c1ccc2c(C(C)C)cc(C(C)C)c(S(=O)(=O)O)c2c1
inactive: Potency [16] | outcome [1] | Potency [4] | Potency [18] | Potency [5] | Potency [6] | Potency [9] | max response [19] -12.5% | Potency [11] | Potency [13] | Potency [14] | Potency [15]

O=S1(=O)N=C(O)c2ccccc21
inactive: outcome [1] | Potency [17] | Potency [4] | Potency [5] | Potency [6] | Potency [8] | Potency [9] | max response [19] 2.61% | Potency [10] | Potency [12] | Potency [13] | Potency [15]

CCCCOc1ccc(CC(=O)NO)cc1
active: Potency [8] 2.68 µM
inactive: Potency [17] | Potency [4] | Potency [5] | Potency [6] | Potency [7] | Potency [9] | Potency [10] | Potency [11] | Potency [12] | Potency [13] | Potency [15]

CCCCOCCOCCOCCOCCO
inactive: Potency [16] | Potency [17] | Potency [4] | Potency [18] | Potency [5] | Potency [6] | Potency [8] | Potency [9] | max response [19] -11.7% | Potency [11] | Potency [12] | Potency [13] | Potency [14] | Potency [15]

c1ccc(OCc2ccc(CCCN3CCOCC3)cc2)cc1
inactive: outcome [1] | Potency [17] | activity change, positive = activation [3] -24.5% [at 42.5 µM] | Potency [4] | Potency [5] | Potency [6] | Potency [7] | Potency [9] | Potency [12] | Potency [15]
active: Potency [19] 21.3 µM | Potency [14] 21.3 µM

Oc1ccc(O)c2c(O)cccc12
inactive: Potency [17] | Potency [2] | activity change, positive = activation [3] 1.72% | Potency [4] | Potency [18] | Potency [5] | Potency [6] | Potency [7] | Potency [9] | Potency [10] | Potency [11] | Potency [12] | Potency [13] | Potency [14] | Potency [15]

Oc1ccc2c(c1)OCO2
inactive: outcome [1] | Potency [17] | Potency [4] | Potency [18] | Potency [5] | Potency [6] | Potency [8] | Potency [9] | max response [19] -2.1% | Potency [10] | Potency [11] | Potency [12] | Potency [13] | Potency [14] | Potency [15]

COC(=O)C(C)=O
inactive: Potency [16] | Potency [17] | Potency [2] | activity change, positive = activation [3] -4.12% | Potency [4] | Potency [18] | Potency [5] | Potency [6] | Potency [7] | Potency [8] | Potency [9] | max response [19] -0.909% | Potency [10] | Potency [11] | Potency [12] | Potency [13] | Potency [14] | Potency [15]

CCCOc1ccc2nc(NC(=O)OC)[nH]c2c1
inactive: outcome [1] | Potency [17] | Potency [4] | Potency [5] | Potency [6] | Potency [8] | Potency [9] | Potency [12] | Potency [13] | Potency [15]
active: Potency [14] 0.477 µM

C=CC(C)(CCC=C(C)C)OC(=O)c1ccccc1 (centres undefined)
inactive: outcome [1] | Potency [4] | Potency [18] | Potency [5] | Potency [6] | Potency [9] | max response [19] -13.6% | Potency [11] | Potency [12] | Potency [13] | Potency [14] | Potency [15]

CC[C@]12CCCN3CCc4c(n(c5ccccc45)C(=O)C1)[C@@H]32
active: Potency [18] 4.77 µM | Potency [19] 4.25 µM | Potency [14] 6.74 µM
inactive: Potency [17] | activity change, positive = activation [3] -17.2% [at 42.5 µM] | Potency [4] | Potency [5] | Potency [6] | Potency [9] | Potency [10] | Potency [11] | Potency [12] | Potency [13] | Potency [15]

CCN(CC)CCNC(C(=O)OCCC(C)C)c1ccccc1 (centres undefined)
inactive: outcome [1] | Potency [17] | Potency [2] | activity change, positive = activation [3] 0.0727% [at 42.5 µM] | Potency [4] | Potency [18] | Potency [5] | Potency [6] | Potency [7] | Potency [8] | max response [19] -10.1% | Potency [10] | Potency [11] | Potency [12] | Potency [13] | Potency [14] | Potency [15]

CC(C)=CCCC(C)CC=O (centres undefined)
inactive: Potency [16] | Potency [17] | Potency [4] | Potency [18] | Potency [5] | Potency [6] | Potency [8] | Potency [9] | Potency [10] | Potency [11] | Potency [12] | Potency [13] | Potency [14] | Potency [15]
